The first assay addresses RYR2. The assay is described as follows: pooled miR-30 sensor sort-seq; sequence = guide strand. As to conditions: shRNA.
As to TATGCTATGATTTTCTTCCAGA, the sensor-assay potency score (higher = more potent) was -0.61.

TAAGTTGTAATTGCGCTCCTGT: the sensor-assay potency score (higher = more potent) came out at 0.62.

The sequence TTGCAGTCCACAACCAGCCAAA displayed a sensor-assay potency score (higher = more potent) of -1.35.

As for TTTTATTGTAGAATTTTCGGAA, the sensor-assay potency score (higher = more potent) is -0.252.

Turning to TTCACTTGAACTTCTCGTGGGG, the sensor-assay potency score (higher = more potent) amounted to 0.903.

On to TAGTACATAGTGAACTGCGATG, for which the sensor-assay potency score (higher = more potent) was -0.997.

As for TTCATTATTATCCATCACCGAA, the sensor-assay potency score (higher = more potent) was -1.08.

In the case of TATTCGAGACACATCTACCTTC, the sensor-assay potency score (higher = more potent) stood at 0.298.

As for TTCAGTGTGAACATCATGGTGT, the sensor-assay potency score (higher = more potent) is 0.656.

As to TTTAGTAGCTTCTTTGTCTTTG, the sensor-assay potency score (higher = more potent) worked out at 0.401.

In the next assay the target is S100A11. The assay is described as above. As to conditions: shRNA.
In the case of TATAACCATCCTTTCCAGCATA, the sensor-assay potency score (higher = more potent) is -1.17.

The sequence ATCCTTTCCAGCATACTTCTGG registered a sensor-assay potency score (higher = more potent) of -0.568.

In turn, AAATTCTGAGAAATCTAGCTGA yielded a sensor-assay potency score (higher = more potent) of 0.4.

As to AGTGTAGTTATAACCATCCTTT, the sensor-assay potency score (higher = more potent) was -1.48.

In turn, AATTCTGAGAAATCTAGCTGAC returned a sensor-assay potency score (higher = more potent) of -0.15.

Regarding ATCTAGCTGACCATCACTGTTG, the sensor-assay potency score (higher = more potent) was -0.625.

Regarding TCCAGTTTCTTCATCATGCGGT, the sensor-assay potency score (higher = more potent) was -0.21.

As for AAGCTTAGGAACTCTGTCTTGG, the sensor-assay potency score (higher = more potent) worked out at 0.352.

Consider TAGTTCTGTATTCATGAAGCTT, for which the sensor-assay potency score (higher = more potent) was -0.971.

For TTGTGAAGGCAGCTAGTTCTGT, the sensor-assay potency score (higher = more potent) is -0.251.

Regarding TTCTGGTTCTTTGTGAAGGCAG, the sensor-assay potency score (higher = more potent) was -0.487.

The next assay deals with S100A4. The assay is described as above. As to conditions: shRNA.
TGAGCTTGAACTTGTCACCCTC registered a sensor-assay potency score (higher = more potent) of 0.664.

Consider TTACACATCATGGCGATGCAGG, for which the sensor-assay potency score (higher = more potent) is -0.526.

TTTATTGAACTTGCTCAGCATC gave a sensor-assay potency score (higher = more potent) of -1.33.

TAGTTCTGACTTGTTGAGCTTG: the sensor-assay potency score (higher = more potent) was -0.701.

As for TTCGTTACACATCATGGCGATG, the sensor-assay potency score (higher = more potent) was -1.19.

Take TTGAACTTGTCACCCTCTTTGC: the sensor-assay potency score (higher = more potent) is -0.681.

TACTCTTGGAAGTCCACCTCGT returned a sensor-assay potency score (higher = more potent) of 0.392.

For TTGAGCTTGAACTTGTCACCCT, the sensor-assay potency score (higher = more potent) was 0.789.

Turning to TTGCTCAGCATCAAGCACGTGT, the sensor-assay potency score (higher = more potent) was -0.253.

Sequence TTGTTGAGCTTGAACTTGTCAC registered a sensor-assay potency score (higher = more potent) of -0.424.

In the case of TCAGCTTCTGGAAAGCAGCTTC, the sensor-assay potency score (higher = more potent) came to 0.395.

With TGACTTGTTGAGCTTGAACTTG, the sensor-assay potency score (higher = more potent) was -1.01.

The target of the next assay is S100P. Described as above. As to conditions: shRNA.
On to TTGGTCAGGGTCTGCGTGCTGC, for which the sensor-assay potency score (higher = more potent) is -0.458.

Turning to AAGACGTCTATGATCATGCCCA, the sensor-assay potency score (higher = more potent) came out at 0.0811.

Consider TACTTGTGACAGGCAGACGTGA, for which the sensor-assay potency score (higher = more potent) was -0.639.

In turn, TCCATTGGCGTCCAGGTCCTTG displayed a sensor-assay potency score (higher = more potent) of -1.46.

As to TTGCCAACAAACACTTTTGGGA, the sensor-assay potency score (higher = more potent) was -0.0452.

Sequence TACATGAGCAGGCTCAGCCTAG had a sensor-assay potency score (higher = more potent) of -0.833.

The sequence TGGTAGCTCCTTCTCCATCAGC came in with a sensor-assay potency score (higher = more potent) of -1.75.
Also: reference of the scale not given here.
